# A number with no mark means an inactive call. Inconclusive results are not listed. Where a call stands in place of a potency, no number is given. Active and inactive are the calls of the source. Unless noted, calls follow the shape of the dose curve; as a rule, active = well fitted curve in the direction sought with a large enough effect in the repeat runs; inconclusive = weak or mixed curves; inactive = no such curve, though single readings can be large; an effect the other way counts as inactive or inconclusive.
# Tests used:
# [1] = qHTS RealTime-Glo MT Cell Viability Assay in HEK293 cells - 0 hour (AID 1224880); also: top concentration of the series differs between compounds; nearly all actives have a fitted effect of over 45% in size
# Method in brief: (§1)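 600 cells/well were plated with the nonlytic NanoLuc/prosubstrate reagent, pre-incubated 5 h, then given 23 nL of compound in DMSO. Incubation at 37 C for 40 h, with luminescence from viable-cell-reduced substrate read repeatedly from 0 h.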
# [2] = A CellTox Green Cytotoxicity Assay to monitor cytotoxicity in HepG2 cells - 32 hour (AID 1224883); also: nearly all actives have a fitted effect of over 50% in size
# Method in brief: (§2)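 HepG2 cells, 600/well, preincubated 5 h with CellTox Green dye, then exposed to Tox21 compounds in DMSO at 37 C for up to 40 h. Dead-cell DNA fluorescence read at the indicated time point.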
# [3] = A CellTox Green Cytotoxicity Assay to monitor cytotoxicity in HEK293 cells - 8 hour (AID 1224884); also: nearly all actives have a fitted effect of over 35% in size
# Method in brief: (§3)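 HEK293 cells, 600/well, were preincubated 5 hours and then exposed to compounds at 37 C for up to 40 hours. A cell-impermeant cyanine dye staining dead-cell DNA was read by fluorescence at 0, 8, 16, 24, 32 and 40 h time points.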
# [4] = qHTS RealTime-Glo MT Cell Viability Assay in HepG2 cells - 16 hour (AID 1224885); also: nearly all actives have a fitted effect of over 50% in size
# Method in brief: (§4)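 HepG2 cells were seeded at 600 cells/well together with NanoLuc luciferase and a cell-permeant prosubstrate, preincubated 5 h at 37 C/5% CO2, then pin-dosed with compounds in DMSO. Nonlytic luminescence from viable cells was read at each time point.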
# [5] = qHTS RealTime-Glo MT Cell Viability Assay in HEK293 cells - 24 hour (AID 1224886); also: nearly all actives have a fitted effect of over 50% in size; also: potency is read from the fitted curve at half-maximal effect; as to activity change, negative = cytotoxicity: top concentration of the series differs between compounds
# Method in brief: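 HEK293 cells were seeded at 600 cells/well together with NanoLuc luciferase and cell-permeant prosubstrate, preincubated 5 h at 37 C/5% CO2, then given compound in DMSO by pintool. Luminescence from viable-cell prosubstrate reduction was read repeatedly over 40 h.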
# [6] = qHTS RealTime-Glo MT Cell Viability Assay in HEK293 cells - 8 hour (AID 1224887); also: top concentration of the series differs between compounds; nearly all actives have a fitted effect of over 50% in size
# Method in brief: as §1
# [7] = A CellTox Green Cytotoxicity Assay to monitor cytotoxicity in HEK293 cells - 16 hour (AID 1224888); also: nearly all actives have a fitted effect of over 35% in size
# Method in brief: as §3
# [8] = qHTS RealTime-Glo MT Cell Viability Assay in HepG2 cells - 0 hour (AID 1224889); also: nearly all actives have a fitted effect of over 50% in size
# Method in brief: as §4
# [9] = A CellTox Green Cytotoxicity Assay to monitor cytotoxicity in HepG2 cells - 8 hour (AID 1224890); also: nearly all actives have a fitted effect of over 45% in size
# Method in brief: as §2
# [10] = qHTS assay to identify small molecule antagonists of the estrogen receptor alpha (ER-alpha) signaling pathway using the BG1 cell line in the presence of 0.1 nM 17-beta-estradiol - cell viability counter screen (AID 1259241); also: nearly all actives have a fitted effect of over 40% in size
# Method in brief: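 Cells were plated and left 24 hr, compounds in DMSO were pinned in, 17beta-estradiol was added to 0.1 nM final, and after 22 hr CellTiter-Fluor reagent was added for 30 min before fluorescence was read.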
# [11] = qHTS assay to identify small molecule antagonists of the androgen receptor (AR) signaling pathway using the MDA cell line in the presence of 0.5 nM R1881 - cell viability counter screen (AID 1259242); also: nearly all actives have a fitted effect of over 45% in size
# Method in brief: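 MDA-kb2 cells (MMTV-luciferase, AR/GR responsive) were treated with compounds plus 0.5 nM R1881 (final) for 16 hr at 37C, 0% CO2. Viability was then read in the same wells as live-cell protease fluorescence (CellTiter-Fluor, 30 min).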
# [12] = qHTS assay to identify small molecule HDAC inhibitors (AID 1259364); also: nearly all actives have a fitted effect of over 45% in size; also: potency is read from the fitted curve at half-maximal effect; as to activity change, negative = inhibition: top concentration of the series differs between compounds
# Method in brief: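 Wild-type HCT-116 cells, plated overnight at 37 C, exposed to compounds 2 hr at 37 C; luminogenic HDAC-Glo substrate then added 30 min at room temperature. Luminescence reports relative endogenous class I/II HDAC activity.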
# [13] = qHTS assay to identify small molecule agonists of the sonic hedgehog signaling (Shh) pathway - cell viability counter screen (AID 1259366); also: nearly all actives have a fitted effect of over 50% in size
# Method in brief: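 Cells are plated at 2,000 per well and left 4hr at 37C, 5% CO2 before compound addition. After 23hr of treatment, CellTiter-Fluor reagent is added for 1hr at 37C and fluorescence is measured.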
# [14] = qHTS assay to identify small molecule antagonists of the sonic hedgehog signaling (Shh) pathway - cell viability counter screen (AID 1259367); also: nearly all actives have a fitted effect of over 55% in size
# Method in brief: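 NIH/3T3-derived Gli1-Luc reporter cells (2,000 per well) rested 4 hr at 37 C, then received DMSO compounds plus conditioned medium. After 23 hr of treatment, CellTiter-Fluor was added for 1 hr at 37C and fluorescence read.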
# [15] = A CellTox Green Cytotoxicity Assay to monitor cytotoxicity in HEK293 cells - 32 hour (AID 1224881); also: nearly all actives have a fitted effect of over 40% in size
# Method in brief: as §3
# [16] = A CellTox Green Cytotoxicity Assay to monitor cytotoxicity in HepG2 cells - 0 hour (AID 1224882); also: nearly all actives have a fitted effect of over 35% in size
# Method in brief: as §2
# [17] = biological target: Androgen receptor (Homo sapiens) (UniProt P10275); assay: qHTS assay to identify small molecule antagonists of the androgen receptor (AR) signaling pathway using the MDA cell line in the presence of 0.5 nM R1881 (AID 1259243); also: nearly all actives have a fitted effect of over 50% in size
# Method in brief: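 MDA-kb2 cells (MMTV-luciferase, responsive to AR and GR) at 3,000/well, rested 5 h at 37C, 0% CO2, then given compounds plus 0.5 nM R1881 (final) for 16 hr. Luciferase read with ONE-Glo after 30 min at room temperature.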
# [18] = biological target: Estrogen receptor (Homo sapiens) (UniProt P03372); assay: qHTS assay to identify small molecule antagonists of the estrogen receptor alpha (ER-alpha) signaling pathway using the BG1 cell line in the presence of 0.1 nM 17-beta-estradiol (AID 1259244); also: nearly all actives have a fitted effect of over 50% in size
# Method in brief: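 VM7Luc4E2 cells (endogenous full-length ER-alpha, 4×ERE-luciferase), kept 5 days in phenol red-free, charcoal-stripped FBS medium; 4,000 cells/well. Compounds added with 0.1 nM (final) 17beta-estradiol, 22 hr at 37C; luminescence read with ONE-Glo after 30 min.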
# [19] = qHTS assay to identify small molecule HDAC inhibitors - cell viability counter screen (AID 1259365)
# Method in brief: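 Counter screen in wild-type HCT-116 cells: compounds dissolved in DMSO are pin-transferred onto overnight-plated cells and left 2hr at 37C. ATP-based CellTiter-Glo luminescence then measures viable cells.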
# [20] = qHTS assay to identify small molecule phospholipidosis (PLD) inducers (AID 1259344; active = well fitted curve in the direction sought with a large enough effect; an effect the other way counts as inactive or inconclusive)
# Method in brief: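 HepG2 cells on collagen I, attached 4 h at 37 C, were co-treated with compound and LipidTOX Red dye for 24 h at 37 C, then fixed with paraformaldehyde plus Hoechst 33342 and imaged by high-content microscopy for phospholipid accumulation.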
# Chain of Estrogen receptor (Homo sapiens) (P03372 whole entry, looked up): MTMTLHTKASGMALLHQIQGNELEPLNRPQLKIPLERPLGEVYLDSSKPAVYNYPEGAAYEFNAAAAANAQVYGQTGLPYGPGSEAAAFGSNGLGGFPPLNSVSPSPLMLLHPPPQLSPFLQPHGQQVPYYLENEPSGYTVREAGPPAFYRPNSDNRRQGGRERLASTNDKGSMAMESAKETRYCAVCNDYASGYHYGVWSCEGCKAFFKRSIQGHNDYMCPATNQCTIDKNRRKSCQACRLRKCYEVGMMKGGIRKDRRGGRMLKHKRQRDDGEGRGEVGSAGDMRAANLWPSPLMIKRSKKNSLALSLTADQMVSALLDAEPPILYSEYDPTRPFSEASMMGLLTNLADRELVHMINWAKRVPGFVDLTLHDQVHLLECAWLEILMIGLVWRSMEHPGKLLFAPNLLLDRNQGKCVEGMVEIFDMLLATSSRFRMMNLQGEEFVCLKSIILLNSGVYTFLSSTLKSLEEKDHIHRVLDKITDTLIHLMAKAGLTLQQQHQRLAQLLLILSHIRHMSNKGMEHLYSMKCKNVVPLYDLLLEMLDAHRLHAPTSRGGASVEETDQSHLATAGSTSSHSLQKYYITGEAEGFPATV
# Chain of Androgen receptor (Homo sapiens) (P10275 whole entry, looked up): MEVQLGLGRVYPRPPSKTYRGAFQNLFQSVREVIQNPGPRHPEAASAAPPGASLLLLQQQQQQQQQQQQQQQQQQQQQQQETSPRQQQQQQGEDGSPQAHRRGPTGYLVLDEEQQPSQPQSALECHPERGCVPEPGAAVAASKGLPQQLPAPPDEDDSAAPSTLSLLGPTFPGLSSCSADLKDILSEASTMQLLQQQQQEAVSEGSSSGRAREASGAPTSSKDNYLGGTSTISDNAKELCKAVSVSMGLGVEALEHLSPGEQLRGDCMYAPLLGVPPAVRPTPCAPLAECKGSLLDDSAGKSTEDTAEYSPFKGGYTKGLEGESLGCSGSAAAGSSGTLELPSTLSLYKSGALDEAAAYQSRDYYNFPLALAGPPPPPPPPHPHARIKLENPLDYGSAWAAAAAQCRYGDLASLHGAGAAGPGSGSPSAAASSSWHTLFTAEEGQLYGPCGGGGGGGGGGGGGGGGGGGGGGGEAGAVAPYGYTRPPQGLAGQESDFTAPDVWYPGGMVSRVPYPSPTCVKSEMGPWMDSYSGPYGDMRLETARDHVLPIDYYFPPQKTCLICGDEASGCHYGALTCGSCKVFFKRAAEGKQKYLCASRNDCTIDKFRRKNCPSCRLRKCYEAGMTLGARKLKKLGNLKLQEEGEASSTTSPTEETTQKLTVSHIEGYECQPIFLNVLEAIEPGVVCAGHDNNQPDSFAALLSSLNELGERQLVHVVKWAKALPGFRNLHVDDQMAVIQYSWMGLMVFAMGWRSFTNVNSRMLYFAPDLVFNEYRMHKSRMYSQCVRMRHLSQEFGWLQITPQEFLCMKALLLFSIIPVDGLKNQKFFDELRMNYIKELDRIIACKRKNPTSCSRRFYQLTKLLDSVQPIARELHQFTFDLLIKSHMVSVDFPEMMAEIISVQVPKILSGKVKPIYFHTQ
smiles,measurement,setting,value
O=[N+]([O-])c1cccc(I)c1,Potency,[1],inactive
same,Potency,[2],inactive
same,Potency,[3],inactive
same,outcome,[4],inactive
same,Potency,[5],inactive
same,Potency,[6],inactive
same,Potency,[7],inactive
same,Potency,[8],inactive
same,Potency,[9],inactive
same,Potency,[10],inactive
same,Potency,[11],inactive
same,Potency,[12],inactive
same,Potency,[13],inactive
same,Potency,[14],inactive
CCCCCCCCOCCCN,Potency,[15],inactive
same,Potency,[16],inactive
same,Potency,[2],inactive
same,Potency,[3],inactive
same,outcome,[4],inactive
same,Potency,[6],inactive
same,Potency,[7],inactive
same,Potency,[9],inactive
same,Potency,[10],inactive
same,Potency,[11],inactive
same,Potency,[17],inactive
same,Potency,[18],inactive
same,Potency,[12],inactive
same,outcome,[19],inactive
O=C(O)c1cccc(C(=O)O)c1C(=O)O,Potency,[1],inactive
same,Potency,[15],inactive
same,Potency,[2],inactive
same,Potency,[3],inactive
same,outcome,[4],inactive
same,Potency,[5],inactive
same,Potency,[7],inactive
same,Potency,[8],inactive
same,Potency,[9],inactive
same,Potency,[10],inactive
same,Potency,[11],inactive
same,Potency,[17],inactive
same,Potency,[12],inactive
same,Potency,[13],inactive
same,Potency,[14],inactive
COc1cc(C)c(Cc2cnc(N)nc2N)cc1OC,Potency,[1],inactive
same,Potency,[15],inactive
same,Potency,[2],inactive
same,outcome,[4],inactive
same,Potency,[5],inactive
same,Potency,[6],inactive
same,Potency,[7],inactive
same,Potency,[8],inactive
same,Potency,[9],inactive
same,Potency,[10],inactive
same,Potency,[11],inactive
same,Potency,[18],inactive
same,Potency,[20],inactive
same,Potency,[12],inactive
same,outcome,[19],inactive
same,Potency,[13],inactive
same,Potency,[14],inactive
c1ccc(-c2ccc(-c3ccccc3)cc2)cc1,"activity change, negative = cytotoxicity",[1],1.15% [at 15.8 µM]
same,cytotoxicity increase,[15],-3.83% [at 15.8 µM]
same,cytotoxicity increase,[2],2.09% [at 15.8 µM]
same,cytotoxicity increase,[3],-5.69% [at 15.8 µM]
same,"activity change, negative = cytotoxic",[4],0.423% [at 15.8 µM]
same,activity change,[7],"-4.6% [at 15.8 µM, active compounds read high]"
same,"activity change, negative = cytotoxicity",[8],-2.66% [at 15.8 µM]
same,cytotoxicity increase,[9],-1.41% [at 15.8 µM]
same,"activity change, negative = cytotoxicity",[10],0.519% [at 19 µM]
same,"viability change, negative = cytotoxic",[11],1.4% [at 19 µM]
same,"activity change, negative = inhibition",[18],56.5% [at 19 µM]
same,Potency,[12],4.45 µM (active)
same,"activity change, negative = cytotoxicity",[19],0.606% [at 19 µM]
same,"viability change, negative = cytotoxic",[13],0.865% [at 19 µM]
same,"viability change, negative = cytotoxic",[14],-1.08% [at 19 µM]
CC1=CC(=C(c2ccc(N)cc2)c2ccc(N)cc2)C=CC1=N,"activity change, negative = cytotoxicity",[1],12.8% [at 6.97 µM]
same,cytotoxicity,[16],0.461% [at 6.97 µM]
same,cytotoxicity increase,[2],0.891% [at 6.97 µM]
same,cytotoxicity increase,[3],-4.58% [at 6.97 µM]
same,"activity change, negative = cytotoxic",[4],0.128% [at 6.97 µM]
same,"activity change, negative = cytotoxicity",[6],-15.3% [at 6.97 µM]
same,activity change,[7],"-0.601% [at 6.97 µM, active compounds read high]"
same,"activity change, negative = cytotoxicity",[8],9.14% [at 6.97 µM]
same,cytotoxicity increase,[9],1.46% [at 6.97 µM]
same,"activity change, negative = cytotoxicity",[10],-17.9% [at 8.39 µM]
same,"viability change, negative = cytotoxic",[11],-23% [at 8.39 µM]
same,Potency,[20],inactive
same,"activity change, negative = inhibition",[12],-3.34% [at 8.39 µM]
same,"activity change, negative = cytotoxicity",[19],-17.7% [at 8.39 µM]
same,"viability change, negative = cytotoxic",[14],-16.1% [at 8.39 µM]
COc1ccc(C(=O)Nc2ccccc2)cc1[N+](=O)[O-],Potency,[1],inactive
same,Potency,[2],inactive
same,Potency,[3],inactive
same,outcome,[4],inactive
same,Potency,[5],24.7 µM (active)
same,Potency,[7],inactive
same,Potency,[8],inactive
same,Potency,[9],inactive
same,Potency,[10],inactive
same,Potency,[11],inactive
same,Potency,[18],inactive
same,Potency,[12],24.5 µM (active)
same,outcome,[19],inactive
same,Potency,[13],inactive
same,Potency,[14],inactive
c1ccc(CCNc2nc(-c3ccccc3)cs2)cc1,Potency,[1],inactive
same,Potency,[3],inactive
same,outcome,[4],inactive
same,Potency,[5],inactive
same,Potency,[8],inactive
same,Potency,[10],inactive
same,Potency,[11],inactive
same,Potency,[20],inactive
same,Potency,[12],2.98 µM (active)
same,outcome,[19],inactive
same,Potency,[13],inactive
same,Potency,[14],inactive
CCCC1CCOC(C)S1 (configuration not stated),Potency,[1],inactive
same,Potency,[15],inactive
same,Potency,[2],inactive
same,Potency,[3],inactive
same,outcome,[4],inactive
same,Potency,[7],inactive
same,Potency,[8],inactive
same,Potency,[9],inactive
same,Potency,[10],inactive
same,Potency,[11],inactive
same,Potency,[17],inactive
same,Potency,[12],inactive
same,outcome,[19],inactive
same,Potency,[13],inactive
same,Potency,[14],inactive

# Source: PubChem BioAssay (Tox21)
